From PubChem BioAssay (NCATS) come the findings set out here.

Results filed as inconclusive are left out. Values without a mark were called inactive. The source made the active and inactive calls. Unless noted, the call rests on the fitted dose curve; in most records, active means well fitted curve in the direction sought with a large enough effect; inconclusive means small, poorly fitted or top-dose-only effect, or another doubt; inactive means no such curve, though single readings can be large; an effect the other way counts as inactive or inconclusive.

Test [1] in a line: Primary qHTS for inhibitors of La Crosse Virus (LACV) - induced cell death in SH-SY5Y cells (AID 1508616).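 Further: top concentration of the series differs between compounds; 0% = infected DMSO wells and 100% = uninfected DMSO wells; higher means more rescue of cells from virus-induced death.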 The method in brief:
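Rescue of virus-induced death was read as ATPLite luminescence after 6 days at 37C, scaled between DMSO wells with LACV and without virus. Cells were SH-SY5Y, 6000/well, infected at 0.01 MOI after compound addition.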

Test [2] addresses Calcium and integrin-binding protein 1 (Homo sapiens) (UniProt Q99828). Description: Validation qHTS for Identification of Calcium Integrin Binding protein 1 (CIB1) Competitor (AID 1508618). Further: on the % scale 0 is the no-effect control and ±100 the full control effect. In a few lines:
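Fluorescence polarization with 1 uM CIB1-GST and 100 nM FITC-alphaIIb peptide in HEPES pH 7.4, NaCl, 5 mM CaCl2, Tween20. Compounds at up to 114 uM final, preincubated with protein 15 min; read after 15 min more at RT.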

Test [3] can be described thus: Primary qHTS for small molecule stabilizers of the endoplasmic reticulum resident proteome: Secreted ER Calcium Modulated Protein (SERCaMP) assay (AID 1508630). Further: on the % scale 0 is the no-effect control and ±100 the full control effect. In a few lines:
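The SH-SY5Y reporter protocol was run at 3 concentrations up to 38.3 uM (primary) or 11 concentrations (follow-up): 16 h compound, 100 nM thapsigargin for 4 h, then extracellular luciferase luminescence.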
In general terms: Quantitative high-throughput screening tests each substance at several concentrations.

Test [4] addresses Papain (Carica papaya) (UniProt P00784). Briefly: Primary qHTS assay for inhibitors of the protease papain (AID 1645873).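 Further: papain turnover of Z-FR-AMC read as the AMC fluorescence gain over 10 min; series mostly up to about 50 µM; on the % scale 0 is the no-effect control and ±100 the full control effect.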
Test [5] concerns the target Calcium and integrin-binding protein 1 (Homo sapiens) (UniProt Q99828). Description: Primary qHTS for Identification of Calcium Integrin Binding Protein 1 (CIB1) Competitor (AID 1508620). Further: potency means the concentration at half of the fitted maximal effect. In a few lines:
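Fluorescence polarization competition: GST-tagged CIB1 (1 uM final) preincubated with compound 15 min at room temperature, then FITC-labelled alphaIIb peptide (100 nM final) added. After 15 min at room temperature, polarization read at Ex 480/Em 540.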

Test [6] has as its target Cytochrome P450 2D6 (Homo sapiens) (UniProt P10635). Briefly: Cytochrome P450 family 2 subfamily D member 6 (CYP2D6) small molecule antagonists: luciferase biochemical (cell-free) qHTS assay (AID 1645840; active means well fitted curve in the direction sought with a large enough effect in the repeat runs; an effect the other way counts as inactive or inconclusive; further: nearly all actives have a fitted effect of over 55% in size; further: potency means the concentration at half of the fitted maximal effect). The method in brief:
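P450-Glo CYP2D6 system: proluciferin substrate converted by enzyme to luciferin, read by luminescence proportional to activity. Enzyme-substrate mix with compound 10 min at room temperature, then NADPH regeneration 1 h before detection reagent.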

A short description of test [7]: Cell Viability qHTS for small molecule stabilizers of the endoplasmic reticulum resident proteome (AID 1508629).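 Further: compound exposure about 46 h in total before the viability read.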 Further: potency means the concentration at half of the fitted maximal effect.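 On max response: human SH-SY5Y neuroblastoma cells carrying the GLuc-SERCaMP reporter; on the % scale 0 is the no-effect control and ±100 the full control effect.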 Conditions: cell viability counter-screen, 100 nM thapsigargin for final 4 h.
Test [8] deals with Cytochrome P450 2C9 (Homo sapiens) (UniProt P11712). Description: Cytochrome P450 family 2 subfamily C member 9 (CYP2C9) small molecule antagonists: luciferase biochemical (cell-free) qHTS assay (AID 1645842; active means well fitted curve in the direction sought with a large enough effect in the repeat runs; an effect the other way counts as inactive or inconclusive; further: nearly all actives have a fitted effect of over 55% in size; further: potency means the concentration at half of the fitted maximal effect). In a few lines: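 P450-Glo CYP2C9 system: proluciferin substrate with enzyme in mix containing 0.4% BSA, 10 min at room temperature, then NADPH regeneration solution added and incubated 1 h at 37C. Detection reagent stopped reaction; luminescence read after 20 min as RLU.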
Cytochrome P450 2C9 (Homo sapiens), sequence (P11712 whole entry, looked up): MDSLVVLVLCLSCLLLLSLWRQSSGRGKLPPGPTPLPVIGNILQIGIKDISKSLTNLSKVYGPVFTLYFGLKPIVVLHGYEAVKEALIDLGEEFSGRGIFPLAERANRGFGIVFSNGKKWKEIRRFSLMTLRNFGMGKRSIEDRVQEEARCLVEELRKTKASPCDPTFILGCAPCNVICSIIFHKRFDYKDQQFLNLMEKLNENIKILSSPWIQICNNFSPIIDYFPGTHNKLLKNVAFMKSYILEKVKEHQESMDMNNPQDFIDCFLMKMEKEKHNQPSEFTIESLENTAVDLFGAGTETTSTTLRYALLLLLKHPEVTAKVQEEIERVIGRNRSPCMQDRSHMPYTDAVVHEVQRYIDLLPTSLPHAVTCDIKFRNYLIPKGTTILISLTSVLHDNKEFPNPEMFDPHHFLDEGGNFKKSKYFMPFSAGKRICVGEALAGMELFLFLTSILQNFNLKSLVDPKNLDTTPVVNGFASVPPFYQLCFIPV

Test [9] in a line: Primary qHTS for inhibitors of nuclear receptor binding SET domain protein 2 (NSD2) in an isogenic RCH-ACV NSD2 p.E1099K mutant (9B) (AID 1645876). Further: nearly all actives have a fitted effect of over 70% in size. Further: potency means the concentration at half of the fitted maximal effect.
A short description of test [10]: Primary qHTS for inhibitors of nuclear receptor binding SET domain protein 2 (NSD2) in an RCH-ACV wild type WT cells (2C) (AID 1645877). Further: nearly all actives have a fitted effect of over 70% in size. Further: potency means the concentration at half of the fitted maximal effect.
Test [11] addresses Calcium and integrin-binding protein 1 (Homo sapiens) (UniProt Q99828). Briefly: Confirmatory qHTS for Identification of Calcium Integrin Binding Protein 1 (CIB1) Competitor (AID 1508617). Further: potency means the concentration at half of the fitted maximal effect; nearly all actives have a fitted effect of over 65% in size. In a few lines:
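FP competition: CIB1-GST (1 uM final) in 5 mM HEPES pH 7.4, 125 mM NaCl, 5 mM CaCl2, 0.01% Tween20 preincubated 15 min RT with compounds (up to 114 uM), then FITC-alphaIIb peptide (100 nM), 15 min RT; Ex 480/Em 540.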

Test [12] in a line: A High-Content qHTS Against Drug Library for the Identification of Small Molecules that Inhibit DYT1 Early Onset Primary Dystonia-Associated Cell Pathology (AID 1645839; calls by dose curve; further: series mostly up to about 46 µM). In a few lines: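 Cells were seeded and left for 24 h, then dosed with compound alongside tetracycline induction of mutant EGFP-TorsinA. They were incubated for 48 h, fixed in 4% paraformaldehyde, permeabilized and imaged for mislocalization (%pathology) and cell count.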

Test [13] can be described thus: Confirmatory qHTS for small molecule stabilizers of the endoplasmic reticulum resident proteome: Secreted ER Calcium Modulated Protein (SERCaMP) assay (AID 1508628). Further: nearly all actives have a fitted effect of over 40% in size. Further: potency means the concentration at half of the fitted maximal effect. In a few lines: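 Reporter secretion upon ER calcium depletion (100 nM thapsigargin, 4 h, 37C) is measured as medium luminescence with coelenterazine, after 16 h compound pretreatment of SH-SY5Y-GLuc-SERCaMP cells; primary at three concentrations up to 38.3 uM, follow-up at 11 (up to 76.6 uM).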

Test [14] has as its target Rap guanine nucleotide exchange factor 3 (Homo sapiens) (UniProt O95398). Briefly: Confirmatory qHTS for antagonist of cAMP-regulated guanine nucleotide exchange factor 3 (EPAC1) (AID 1645880).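 Further: plate controls were DMSO only for no effect and full effect of the ATA control for full effect; nearly all actives have a fitted effect of over 55% in size.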 The method in brief:
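Released BODIPY-GDP fluoresces less than Rap1-bound BODIPY-GDP; the signal is followed at 480/540 nm at 5-min intervals over 30 min, after 5 min at room temperature. Reactions contain 100 nM EPAC1, 250 nM RAP1B-BODIPY-GDP and 50 uM GDP; results are normalized to ATA and DMSO.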

The target is the same in test [15]. Briefly: Confirmatory qHTS for agonist of cAMP-regulated guanine nucleotide exchange factor 3 (EPAC1) (AID 1645881).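 Further: EPAC1 catalysed release of BODIPY-GDP from Rap1B seen as fluorescence loss; 100% = effect of cAMP agonist control; nearly all actives have a fitted effect of over 75% in size.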
The target of test [16] is Rap guanine nucleotide exchange factor 4 (Homo sapiens) (UniProt Q8WZA2). Briefly: Confirmatory qHTS for agonist of cAMP-regulated guanine nucleotide exchange factor 4 (EPAC2) (AID 1645884).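 Further: nucleotide exchange releases bodipy-GDP from Rap1 and this lowers its fluorescence; on the % scale 0 is the no-effect control and ±100 the full control effect; nearly all actives have a fitted effect of over 65% in size.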
Rap guanine nucleotide exchange factor 4 (Homo sapiens), sequence (Q8WZA2 whole entry, looked up): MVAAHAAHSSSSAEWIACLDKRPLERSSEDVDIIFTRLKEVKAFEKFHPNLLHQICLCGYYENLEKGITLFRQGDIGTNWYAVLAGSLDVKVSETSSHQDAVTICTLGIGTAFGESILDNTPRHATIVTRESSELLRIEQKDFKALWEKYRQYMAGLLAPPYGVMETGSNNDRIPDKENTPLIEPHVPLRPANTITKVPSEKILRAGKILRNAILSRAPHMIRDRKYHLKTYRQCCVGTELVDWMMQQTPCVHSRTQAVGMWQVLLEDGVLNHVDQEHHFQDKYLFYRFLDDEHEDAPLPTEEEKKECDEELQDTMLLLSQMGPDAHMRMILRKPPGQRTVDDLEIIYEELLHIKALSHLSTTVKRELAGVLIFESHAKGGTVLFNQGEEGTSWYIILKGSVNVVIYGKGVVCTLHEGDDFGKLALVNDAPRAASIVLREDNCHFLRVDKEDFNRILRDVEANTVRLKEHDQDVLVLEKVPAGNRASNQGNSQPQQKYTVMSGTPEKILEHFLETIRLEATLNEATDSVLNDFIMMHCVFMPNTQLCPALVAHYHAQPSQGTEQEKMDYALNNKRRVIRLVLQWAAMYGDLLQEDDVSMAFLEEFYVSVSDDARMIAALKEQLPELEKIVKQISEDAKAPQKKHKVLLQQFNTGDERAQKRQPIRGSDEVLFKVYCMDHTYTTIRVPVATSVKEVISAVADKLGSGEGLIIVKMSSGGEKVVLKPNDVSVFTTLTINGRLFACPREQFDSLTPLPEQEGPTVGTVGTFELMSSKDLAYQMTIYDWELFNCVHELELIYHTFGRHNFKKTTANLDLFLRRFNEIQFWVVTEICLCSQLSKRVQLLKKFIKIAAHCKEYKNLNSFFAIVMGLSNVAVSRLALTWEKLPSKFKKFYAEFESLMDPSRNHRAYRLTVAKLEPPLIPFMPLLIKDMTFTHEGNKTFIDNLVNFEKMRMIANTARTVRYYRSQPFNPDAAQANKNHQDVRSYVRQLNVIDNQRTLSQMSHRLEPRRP
Test [17] shares this target. Description: Confirmatory qHTS for antagonist of cAMP-regulated guanine nucleotide exchange factor 4 (EPAC2) (AID 1645885). Further: on the % scale 0 is the no-effect control and ±100 the full control effect; nearly all actives have a fitted effect of over 25% in size.

Cytochrome P450 2D6 (Homo sapiens), sequence (P10635 whole entry, looked up): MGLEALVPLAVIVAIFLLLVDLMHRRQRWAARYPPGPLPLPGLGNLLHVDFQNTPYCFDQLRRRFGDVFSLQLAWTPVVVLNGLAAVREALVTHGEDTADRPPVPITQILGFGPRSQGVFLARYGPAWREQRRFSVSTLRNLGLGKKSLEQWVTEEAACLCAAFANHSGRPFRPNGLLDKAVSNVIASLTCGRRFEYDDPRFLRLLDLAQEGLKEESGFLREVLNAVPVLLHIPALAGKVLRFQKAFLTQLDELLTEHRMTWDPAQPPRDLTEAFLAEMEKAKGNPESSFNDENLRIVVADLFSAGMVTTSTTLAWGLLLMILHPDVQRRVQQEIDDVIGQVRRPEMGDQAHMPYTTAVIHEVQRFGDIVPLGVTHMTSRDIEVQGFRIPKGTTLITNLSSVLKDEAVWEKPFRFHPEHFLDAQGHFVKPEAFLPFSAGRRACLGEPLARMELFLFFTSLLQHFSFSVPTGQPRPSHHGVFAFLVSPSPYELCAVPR
Papain (Carica papaya), sequence (P00784 whole entry, looked up): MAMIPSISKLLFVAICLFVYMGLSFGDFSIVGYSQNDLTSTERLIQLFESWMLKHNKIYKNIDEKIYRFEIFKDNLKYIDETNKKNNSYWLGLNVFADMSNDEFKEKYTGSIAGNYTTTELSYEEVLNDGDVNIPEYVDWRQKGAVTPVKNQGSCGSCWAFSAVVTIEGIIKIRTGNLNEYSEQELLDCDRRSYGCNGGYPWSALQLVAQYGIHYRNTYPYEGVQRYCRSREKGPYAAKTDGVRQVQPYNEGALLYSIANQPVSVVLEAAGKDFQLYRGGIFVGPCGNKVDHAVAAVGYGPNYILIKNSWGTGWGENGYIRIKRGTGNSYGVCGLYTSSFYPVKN
Calcium and integrin-binding protein 1 (Homo sapiens), sequence (Q99828 whole entry, looked up): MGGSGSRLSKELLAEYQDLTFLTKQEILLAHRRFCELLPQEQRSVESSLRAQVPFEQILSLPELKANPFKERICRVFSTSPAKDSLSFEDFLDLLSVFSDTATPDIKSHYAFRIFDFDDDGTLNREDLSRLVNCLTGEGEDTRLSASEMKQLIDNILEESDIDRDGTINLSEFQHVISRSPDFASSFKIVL
Rap guanine nucleotide exchange factor 3 (Homo sapiens), sequence (O95398 whole entry, looked up): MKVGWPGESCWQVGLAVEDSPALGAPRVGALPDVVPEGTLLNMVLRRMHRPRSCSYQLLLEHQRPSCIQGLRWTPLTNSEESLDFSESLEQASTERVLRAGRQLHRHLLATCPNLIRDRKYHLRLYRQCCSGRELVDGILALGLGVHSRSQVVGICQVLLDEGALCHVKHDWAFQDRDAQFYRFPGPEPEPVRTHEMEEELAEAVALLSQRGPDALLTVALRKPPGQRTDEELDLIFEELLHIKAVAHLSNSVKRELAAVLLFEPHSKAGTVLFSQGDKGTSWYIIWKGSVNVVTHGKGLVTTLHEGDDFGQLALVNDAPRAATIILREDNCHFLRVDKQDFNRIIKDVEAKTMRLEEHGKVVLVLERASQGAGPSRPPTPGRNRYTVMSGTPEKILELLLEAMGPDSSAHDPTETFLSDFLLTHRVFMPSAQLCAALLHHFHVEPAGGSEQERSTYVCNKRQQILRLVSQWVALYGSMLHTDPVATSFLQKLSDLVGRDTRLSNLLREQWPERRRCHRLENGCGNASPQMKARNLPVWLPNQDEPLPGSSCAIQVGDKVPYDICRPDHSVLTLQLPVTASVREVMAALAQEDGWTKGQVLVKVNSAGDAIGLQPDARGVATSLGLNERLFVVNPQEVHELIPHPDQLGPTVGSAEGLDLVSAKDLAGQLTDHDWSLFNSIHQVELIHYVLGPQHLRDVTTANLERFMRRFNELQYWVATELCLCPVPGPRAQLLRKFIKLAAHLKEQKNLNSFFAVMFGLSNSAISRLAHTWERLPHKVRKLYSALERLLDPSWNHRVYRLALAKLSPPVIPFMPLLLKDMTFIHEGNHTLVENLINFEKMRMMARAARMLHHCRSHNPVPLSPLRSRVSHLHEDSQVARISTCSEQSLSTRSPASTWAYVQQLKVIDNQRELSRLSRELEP

In the case of `CC(C)COC(=O)OCN1C(=O)CN(CCN2CC(=O)N(COC(=O)OCC(C)C)C(=O)C2)CC1=O`, the Potency result in test [1], in [3] and in test [4] was “inactive” throughout. For the same compound, the outcome in [2] was inactive.
As to `CC(=O)c1ccc2c(c1)N(CCCN1CCC(CCO)CC1)c1ccccc1S2`, the Potency result in [1] and in test [5] was “inactive” in each case.
As to `C[N+]1(CCCCC[N+]2(C)CCCC2)CCCC1`, the Potency entry in test [1], in [3], in test [6] and in test [4] was “inactive” in each case. Also, in [2], the result was inactive.
For the compound `N[C@@H](Cc1cnc[nH]1)C(=O)O`, the Potency entry in test [1], in test [3] and in [4] was “inactive” in each case. Moreover, in test [2], the result was inactive.
With `Oc1ccc(O)cc1`, the Potency result in [1], in [5], in [8] and in test [4] was “inactive” in each case. For the same compound, the result in [2] was inactive. Further, the max response in [7] is -23.4%. Besides, the values for the Potency in test [9] and in [10] were 11.9 µM (active) and 15 µM (active), respectively.
On to `N[C@H](CO)C(=O)O`, for which the Potency entry in test [1], in test [3], in [6], in test [8] and in test [4] was “inactive” throughout. Moreover, the result in test [2] was inactive.
As to `CCOc1ccc2nc3cc(N)ccc3c(N)c2c1`, the Potency entry in [1], in [3], in [12] and in [8] was “inactive” each time. For the same compound, the Potency in test [11] was 25.1 µM (active); in [5], 44.7 µM (active); in [6] it was 15.5 µM (active); in test [9], 5.96 µM (active); in test [10] it was 5.31 µM (active).
On to `CCC(NC(C)C)C(O)c1ccc(O)c(O)c1` (centres undefined), for which the Potency result in test [1], in test [3] and in test [4] was “inactive” in each case. The result in test [2] was inactive. In addition, in test [8], the Potency is 15.1 µM (active).
For `C[C@@H](CN(C)C)CN1c2ccccc2Sc2ccccc21`, the Potency entry in [1] and in test [5] was “inactive” throughout.
Regarding `O=C1CCC(c2ccc(-n3ccnc3)cc2)=NN1`, the Potency result in test [1], in test [3] and in [4] was “inactive” each time. In test [2], the outcome was inactive.
With `Nc1nc2ncc(CNc3ccc(C(=O)N[C@@H](CCC(=O)O)C(=O)O)cc3)nc2c(=O)[nH]1`, the Potency entry in test [1], in test [5], in test [13], in [6], in test [8] and in [9] was “inactive” each time. The Potency result in test [10] is “inactive”. The max response in test [7] was 22.5%.
As for `CC1=C(C(=O)OC(C)C)C(c2cccc([N+](=O)[O-])c2)C(C(=O)OC2CN(C(c3ccccc3)c3ccccc3)C2)=C(N)N1` (centres undefined), the Potency result in [1], in [5], in test [9], in [10], in test [14] and in test [16] was “inactive” throughout. For the same compound, the Potency entry in test [17] was “inactive”. The Potency is 28.2 µM (active) in test [13], 9.77 µM (active) in test [6] and 1.95 µM (active) in test [8]. The max response in test [7] is -0.744%. Also, in [15], the compound was called inactive.
In the case of `Nc1cc(Cl)c(NC2=NCCN2)c(Cl)c1`, the Potency result in test [1], in test [3] and in test [4] was “inactive” in each case. The outcome in test [2] was inactive.
As to `C[C@@H]1CN(CCCn2c3ccccc3c3ccccc32)C[C@H](C)N1`, the Potency result in test [1], in test [5], in test [13] and in [8] was “inactive” each time. Moreover, the Potency in test [7] was 31.6 µM (active); in [9] it was 26.6 µM (active); in [10] it was 23.7 µM (active).
For the compound `CCCCCCCCCCCCCCCCCC(=O)OCC(O)CO` (centres undefined), the Potency entry in test [1], in [5], in [13], in test [12], in [6] and in test [8] was “inactive” in each case. For the same compound, the Potency entry in test [9] and in [10] was “inactive” each time. Moreover, in [7], the max response is 15.4%.
